TcdB inh: blocks C. difficile toxin B glycohydrolase activity; AID 652162; 350,000 tested, 0.24% active; inhibition, % at 9.99 µM; P18177; TcdB glycohydrolase enzymatic assay, plate reader; in the data active = inhibition above about 10%
Yp Topo-I inh: Y. pestis Topo-I inhibition via cleavage products; Y. pestis Topo-I cleavage product accumulation, plate reader; activity, % at 10 µM; 360,000 tested, 0.064% active; in the data active = activity above about 50%, passing the limit was not always enough
FBA Mtb inh: inhibits M. tuberculosis FBA enzyme | 360,000 tested, 2.3% active | P9WQA3 | purified M. tuberculosis FBA, fluorescence read-out | AID 588726 | inhibition, % at 1 µM; in the data active = inhibition above about 27%;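 also: 0% = vehicle and 100% = reference inhibitor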
GDH-TPI counter: counter-screen for M. tuberculosis FBA inhibitors: GDH-TPI coupled enzymes | GDH-TPI coupled enzyme counterscreen, NADH absorbance | 360,000 tested, 1.2% active | inhibition, % at 4.8 µM; in the data active = inhibition above about 30%;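 also: 0% = DMSO wells and 100% = wells lacking the enzyme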
PrPC surface inh: cell surface PrPC inhibition, primary TR-FRET screen. 370,000 tested, 0.43% active. TR-FRET read-out. inhibition, % at 13.8 µM. P04156. AID 720596; in the data active = inhibition above about 24%; also: 0% = median of the test wells and 100% = reference compound wells
Numbers without * were called inactive; · = no result shown; + = active, no number. An excerpt weighted towards active compounds, which were near 3.2% of everything screened.

SMILES	TcdB inh	Yp Topo-I inh	FBA Mtb inh	GDH-TPI counter	PrPC surface inh
COc1ccc(NC(=O)CSc2nc(C)c3c(c2C#N)CCCC3)cc1	·	-7.4	3.4	4.8	3.3
COc1cc(/C=C2\SC(=O)N(CCNC(=O)c3c(C)noc3C)C2=O)cc(OC)c1OC	0.4	6.9	1.2	30.7*	-16.8
O=C(c1cccc(F)c1)N1CC(=O)N2[C@H](CO)[C@@H](c3ccc(-c4ccccc4F)cc3)[C@@H]2C1	-1.4	·	·	·	·
Cc1ccc(N2C=Nc3ccc(C)c4nc(C)cc2c34)cc1	·	0.0	12.6	2.5	-1.1
COc1cccc(Cn2c3ccc(NC(=O)CCc4ccc(F)cc4)cc3c(=O)n2C)c1	-1.6	22.2	150.6*	3.5	14.2
O=c1cnnc(N/N=C/c2ccccn2)[nH]1	1.0	-1.7	-1.9	18.6	19.4
NC(=O)c1cc(Cc2ccccc2)sc1NC(=O)c1ccco1	1.0	2.4	2.5	39.3*	6.7
O=C1C2C(c3ccccc3)=NN(c3ccccc3)C2C(=O)N1c1ccccc1 (stereo unspecified)	0.2	-7.5	4.5	0.0	0.1
N#CCOC(=O)/C=C/c1ccc2c(c1)OCO2	-0.6	12.2	13.1	38.4*	-4.2
O=C(O)C1CCN(C(=O)COc2ccc3c(c2)oc(=O)c2ccccc23)CC1	0.8	0.7	138.4*	10.8	2.6
C[C@H](CO)N1C[C@H](C)[C@H](CN(C)C(=O)CC2CC2)Oc2cc(C#CC(C)(C)O)ccc2S1(=O)=O	-0.1	·	·	·	·
C[C@@H]1CN([C@@H](C)CO)C(=O)c2cc(-c3ccccc3F)cnc2O[C@@H]1CN(C)C	-3.2	·	·	·	·
O=C1c2ccccc2NC(c2ccc(-c3cccc(F)c3)o2)N1O (stereo unspecified)	1.1	-2.1	12.8	11.2	-4.5
Oc1ccc(C=NNC(=S)Nc2ccccc2)nc1	-5.5	-2.5	8.8	54.0*	7.0
CC(C)c1nc(NCc2ccccc2)c(C#N)c2c1CCCC2	·	9.3	-0.5	13.4	-4.0
CC(C)OC(=O)N(C)C[C@@H]1OCc2ccccc2-c2ccccc2C(=O)N([C@H](C)CO)C[C@H]1C	-0.5	·	·	·	·
COc1ccc2cc(C(=O)C3CCCN(C(=O)Cc4c(C)noc4C)C3)ccc2c1 (stereo unspecified)	0.9	20.0	181.7*	12.8	5.5
COc1ccc(C2=CC(c3ccc(C)cc3)n3nnnc3N2)cc1 (stereo unspecified)	·	-9.1	20.6	24.7	·
C=CCOC(=O)COc1ccc2c(C)c(CC)c(=O)oc2c1	·	3.3	64.2*	-1.9	5.7
O=C(Nc1ccc(Cl)cc1)N1C[C@H]2[C@@H](c3ccccc31)[C@@H](CO)N2C(=O)c1ccccn1	-1.0	·	·	·	·
Cc1cc(C(=O)CSc2nnnn2-c2ccccc2)c(C)n1-c1ccc2c(c1)OCO2	11.3*	17.6	0.3	1.9	-3.5
CC1OC23CCCCC2C(C#N)(C(=N)O3)C1(C#N)C#N (stereo unspecified)	·	-0.4	21.8	2.8	-4.5
CC(/C=C/c1ccco1)=N\NC(=O)c1cccc(Cl)c1	-1.6	2.7	1.5	31.9*	6.9
CCn1c(=S)sc2c(=O)n(-c3ccccc3)c(SCC(=O)NCc3ccco3)nc21	·	18.7	0.2	38.1*	-2.0
C/C(=N\NP(=S)(c1ccccc1)c1ccccc1)c1ccc(O)cc1O	2.3	-1.1	-3.0	32.5*	6.9
SMILES	TcdB inh	Yp Topo-I inh	FBA Mtb inh	GDH-TPI counter	PrPC surface inh
COc1ccc(-c2cc(C(=O)NCCc3ccc(S(N)(=O)=O)cc3)c3ccccc3n2)cc1	0.2	11.2	66.5*	13.0	-16.0
COc1cc(C2CC(c3cccnc3)=NN2c2ccc(F)cc2)cc(OC)c1OC (stereo unspecified)	1.6	26.7	+	10.4	6.3
O=C(NCC1CCCO1)c1ccc2c(c1)N(Cc1ccc(F)cc1)CCS2 (stereo unspecified)	0.7	23.2	119.1*	9.8	0.1
CCc1ccc2nc(Nc3nc(COC)cc(=O)[nH]3)nc(C)c2c1	1.1	-3.2	0.4	4.5	-3.9
CNC(=O)C1CCN(S(=O)(=O)c2c(C)noc2/C=C/c2cccc(OC)c2)CC1	0.6	10.9	14.4	31.7*	4.6
C[C@H](CO)N1C[C@H](C)[C@H](CN(C)CC2CCCCC2)Oc2c(NS(=O)(=O)c3ccccc3)cccc2C1=O	-0.8	·	·	·	·
COc1ccc(NC(=O)Nc2ccc3c(c2)C(=O)N([C@H](C)CO)C[C@H](C)[C@@H](CN(C)C(=O)Nc2ccccc2)OCCCC[C@H](C)O3)cc1	-0.4	·	·	·	·
Cc1cccc(-c2nc3cc(NC(=O)C4CCCO4)ccc3o2)c1 (stereo unspecified)	·	9.8	114.2*	-4.1	16.1
O=c1[nH]c(=S)n(Cc2ccc(F)cc2)c(O)c1C=NCc1cccnc1	·	11.4	-3.4	35.0*	-7.4
C[C@H](CO)N1C[C@H](C)[C@H](CN(C)Cc2ccc(Cl)c(Cl)c2)OCCCC[C@H](C)Oc2ccc(NS(C)(=O)=O)cc2C1=O	-1.4	·	·	·	·
S=C(N/N=C/c1cccs1)NC1CC2CCC1C2 (stereo unspecified)	2.1	6.8	-2.1	20.7	0.4
CSc1ccc(/C=N/NC(=O)c2ccc3nc[nH]c3c2)cc1	0.0	-0.9	2.4	47.8*	1.2
Cc1cc(C)nc(NS(=O)(=O)c2ccc(N/C=C/C(=O)c3ccc(Cl)c(Cl)c3)cc2)n1	·	-1.2	4.8	6.4	6.3
COc1ccc(-c2nc(C#N)c(NCc3ccco3)o2)cc1	0.5	-8.9	116.7*	-1.6	1.2
CN(C(=O)COC(=O)c1ccc(Cl)cc1N)C1CCS(=O)(=O)C1 (stereo unspecified)	·	6.7	66.6*	5.1	-6.8
O=C(C[C@@H]1C=C[C@H](NS(=O)(=O)c2ccc(F)cc2)[C@H](CO)O1)NCCN1CCCCC1	0.5	·	·	·	·
COc1ccc(Cl)cc1C(=O)NN=C1CCCC1	-2.2	6.1	-0.7	15.7	-8.4
O=C(Nc1nc(-c2cccs2)cs1)c1ccc(Cl)s1	-0.1	-8.2	6.5	19.7	7.3
COc1ccc(OC)c(C(C(=O)NC2CCCCC2)N(C(=O)c2snc(C(N)=O)c2N)c2ccccc2OC)c1 (stereo unspecified)	1.2	-8.0	114.7*	25.8	-1.6
CCC(C)NC(=O)CSc1nc2c(sc(=S)n2Cc2ccco2)c(=O)n1-c1ccccc1 (stereo unspecified)	·	8.6	0.1	20.1	-1.0
COc1cc(OC)c(OC)cc1/C=N/Nc1ncnc2c1[nH]c1ccccc12	0.8	1.1	5.5	18.8	5.2
Cc1c(C=N)c(O)n(C)c(=O)c1C#N	-0.5	1.9	-0.2	32.2*	12.5
CNC(=S)N(CCO)Cc1cc2cc3c(cc2[nH]c1=O)OCO3	0.5	-2.4	33.0*	20.9	0.5
CCOc1ccc(/C=C/C(O)=C2/C(=O)N(C)C3(C)CC2c2ccccc2O3)cc1OC (stereo unspecified)	0.3	-8.7	2.9	38.8*	2.9
COc1ccc(N2CCN(S(=O)(=O)c3c(C)noc3/C=C/N(C)C)CC2)cc1	1.5	11.1	2.4	39.9*	-4.7
COc1cccc(S(=O)(=O)N[C@H]2CC[C@@H](CCNC(=O)Nc3cc(F)ccc3F)O[C@@H]2CO)c1	-0.1	·	·	·	·
CC(C)CC(N)c1csc(Nc2ccc(C(=O)NCCCO)cn2)n1 (stereo unspecified)	0.8	-4.0	2.4	33.8*	4.5
Cn1c(=O)c2cc(NC(=S)NCc3ccccc3F)ccc2n1Cc1cccc(C(F)(F)F)c1	-0.5	13.4	20.6	6.5	-0.9
COc1cccc(/C(O)=C2\C(=O)C(=O)N(c3ccccn3)C2c2cccc(OC)c2OC)c1 (stereo unspecified)	·	2.3	-4.6	41.2*	6.0
